The source of these data is the supplement of paper PMC9262897, “Low-cost anti-mycobacterial drug discovery using engineered E. coli” (Nature Communications, 2022).

Molecules are shown by their SMILES. Where a name gives a salt, the structure may show the parent alone. ± gives the standard deviation of the averaged measurements.

The experiment has as its system E. coli TESEC Mtb Alr. Put plainly: growth (OD600 after 10 h); higher = more growth (less inhibition). The conditions noted are these: compound 0.1 mM. The protocol: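 TESEC Mtb Alr E. coli, or the Alr+ wild-type control, in 384-well plates with Prestwick library compounds at 0.1 mM and 1% DMSO, across arabinose induction levels of 1E3 to 1E7 nM. Growth is read as OD600 after 10 h at 37 °C in triplicate biological replicates.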

[1] abbreviates: arabinose 1000 nM, raw OD600 reference: median of DMSO wells 0.294, cell-free background 0.041.
Where [2] appears, read: arabinose 10000 nM, raw OD600 reference: median of DMSO wells 0.264, cell-free background 0.041.
The mark [3] stands for this setting: arabinose 100000 nM, raw OD600 reference: median of DMSO wells 0.201, cell-free background 0.041.
Setting [4] is: arabinose 1000000 nM, raw OD600 reference: median of DMSO wells 0.193, cell-free background 0.041.
The mark [5] stands for this setting: arabinose 10000000 nM, raw OD600 reference: median of DMSO wells 0.146, cell-free background 0.041.

Take `CCOC(=O)OC(C)OC(=O)[C@@H]1N2C(=O)[C@@H](NC(=O)[C@H](N)c3ccccc3)[C@H]2SC1(C)C` (stereo not given in full) [Bacampicillin hydrochloride]: the growth by setting is: under setting [1], 0.305 ± 0.011; under setting [2], 0.269 ± 0.0047; under setting [3], 0.356 ± 0.0077; under setting [4], 0.17 ± 0.0089; under setting [5], 0.198 ± 0.006.
For `O=c1[nH]c(=O)n([C@H]2C[C@H](O)[C@@H](CO)O2)cc1I` [Idoxuridine] the same measures were 0.285 ± 0.0078, 0.268 ± 0.012, 0.206 ± 0.0098, 0.203 ± 0.0061 and 0.15 ± 0.0075.
Regarding `NS(=O)(=O)c1cc2c(cc1C(F)(F)F)NC(Cc1ccccc1)NS2(=O)=O` (stereo not given) [Bendroflumethiazide], the growth under setting [1] turned out to be 0.301 ± 0.0067; the growth under setting [2] is 0.261 ± 0.0081; the growth under setting [3] is 0.219 ± 0.015; the growth under setting [4] came out at 0.162 ± 0.005; the growth under setting [5] was found to be 0.154 ± 0.0047.
`COc1cc(NC(C)CCCN)c2ncccc2c1` (stereo not given) [Primaquine diphosphate]: the growth worked out at 0.0463 ± 0.00081 under setting [1]; 0.04143 ± 0.00031 under setting [2]; 0.0508 ± 0.0023 under setting [3]; 0.043 ± 0.00026 under setting [4]; 0.0577 ± 0.0019 under setting [5].
For `CN[C@@H]1[C@@H](O[C@H]2O[C@H](CO)[C@@H](N)[C@H](O)[C@H]2O)OC2C[C@@H](N)[C@@H](O[C@H]3[C@H](O)[C@@H](O)[C@H](N)C[C@@H]3N)OC2[C@@H]1O` (stereo not given in full) [Apramycin] the same measures were 0.045 ± 0.0037, 0.03913 ± 0.00032, 0.0442 ± 0.00091, 0.0395 ± 0.0018 and 0.05653 ± 0.00029.
Turning to `CCCc1nn(C)c2c(=O)[nH]c(-c3cc(S(=O)(=O)N4CCN(C)CC4)ccc3OCC)nc12` [Sildenafil], the growth amounted to 0.235 ± 0.01 under setting [1]; 0.275 ± 0.014 under setting [2]; 0.186 ± 0.016 under setting [3]; 0.1606 ± 0.00076 under setting [4]; 0.1693 ± 0.0008 under setting [5].
For `CN(C)CC/C=C1/c2ccccc2COc2ccc(CC(=O)O)cc21` [Olopatadine hydrochloride] the same measures were 0.281 ± 0.0096, 0.276 ± 0.0029, 0.179 ± 0.014, 0.231 ± 0.013 and 0.126 ± 0.0042.
On the same counts, the results for `N=C(N)NC(=N)NCCc1ccccc1` [Phenformin hydrochloride] are 0.279 ± 0.014, 0.274 ± 0.0079, 0.2 ± 0.02, 0.186 ± 0.0089 and 0.137 ± 0.0039.
